About 2,000 (36%) of roughly 5,500 compounds were called active. About 18% were inconclusive and are not listed. Cut-off read from the data, not from the text of the source: active = normalized growth mostly below about 0.91 (no sharp cut-off); inconclusive = no clear call, values can overlap the other calls; inactive = mostly above about 0.92. The list shows a part of the results.
Test: chemical genetic growth profiling, strain panel (AID 1159580);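 note: tested at 20 µM; growth read once vehicle control cultures reached saturation at 30 °C; 1 = growth at the plate median or of vehicle wells; lower values mean less growth of the strain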
Settings: S. cerevisiae deletion strains, growth OD

Measured: normalized growth

CCCCCN=C(N)N/N=C\c1c[nH]c2ccc(OC)cc12
inactive: locus YAL013W, strain DEP1, hits give low values 1.01 | locus YAL021C, strain ccr4, hits give low values 0.985 | locus YAL026C, strain drs2, hits give low values 0.928 | locus YAL030W, strain snc1, hits give low values 1.01 | locus YBL061C, strain skt5, hits give low values 1.01 | locus YBR009C, strain hhf1, hits give low values 0.985 | locus YBR021W, strain FUR4, hits give low values 0.989 | locus YBR023C, strain chs3, hits give low values 0.988 | locus YBR171W, strain sec66, hits give low values 1.03 | locus YBR229C, strain ROT2, hits give low values 1 | locus YBR231C, strain swc5, hits give low values 1 | locus YBR279W, strain paf1, hits give low values 1.01 | locus YCL011C, strain gbp2, hits give low values 1 | locus YCL016C, strain dcc1, hits give low values 0.985 | locus YCL029C, strain bik1, hits give low values 1.03 | locus YCL069W, strain vba3, hits give low values 1.02 | locus YCR088W, strain abp1, hits give low values 1.02 | locus YDL005C, strain med2, hits give low values 1.01 | locus YDL035C, strain GPR1, hits give low values 0.989 | locus YDL040C, strain nat1, hits give low values 0.998 | locus YDL074C, strain BRE1, hits give low values 1.01 | locus YDL101C, strain DUN1, hits give low values 1.01 | locus YDL134C, strain PPH21, hits give low values 0.997 | locus YDL185W, strain tfp1, hits give low values 1.06 | locus YDL192W, strain arf1, hits give low values 1.03 | locus YDR001C, strain nth1, hits give low values 1.01 | locus YDR069C, strain doa4, hits give low values 1.02 | locus YDR101C, strain arx1, hits give low values 1.02 | locus YDR137W, strain rgp1, hits give low values 1.07 | locus YDR150W, strain NUM1, hits give low values 1.02 | locus YDR159W, strain sac3, hits give low values 0.965 | locus YDR162C, strain NBP2, hits give low values 0.993 | locus YDR195W, strain ref2 1.01 | locus YDR297W, strain sur2, hits give low values 1 | locus YDR318W, strain mcm21, hits give low values 1.02 | locus YDR334W, strain swr1, hits give low values 1.01 | locus YDR335W, strain msn5, hits give low values 1.01 | locus YDR388W, hits give low values 1.03 | locus YDR392W, strain spt3, hits give low values 0.911 | locus YDR502C, strain sam2, hits give low values 1 | locus YEL003W, strain gim4, hits give low values 1.01 | locus YEL037C, strain rad23, hits give low values 1.01 | locus YEL061C, strain CIN8 (second series), hits give low values 1.01 | locus YEL061C, strain CIN8, hits give low values 0.994 | locus YER015W, strain faa2, hits give low values 0.982 | locus YER016W, strain bim1, hits give low values 1 | locus YER110C, hits give low values 1.05 | locus YER111C, strain swi4, hits give low values 1.02 | locus YER155C, strain BEM2 (second series), hits give low values 0.968 | locus YER155C, strain BEM2, hits give low values 1.01 | locus YER167W, strain BCK2, hits give low values 1.01 | locus YFR010W, strain ubp6, hits give low values 1.03 | locus YGL078C, strain dbp3, hits give low values 1.02 | locus YGL086W, strain mad1, hits give low values 1.01 | locus YGL167C, strain pmr1, hits give low values 1.01 | locus YGL173C, strain kem1, hits give low values 1.01 | locus YGL227W, strain vid30, hits give low values 1.02 | locus YGL240W, strain doc1, hits give low values 1.01 | locus YGL248W, strain PDE1, hits give low values 1 | locus YGL253W, strain hxk2, hits give low values 1.03 | locus YGR078C, strain PAC10, hits give low values 1.02 | locus YGR135W, strain pre9, hits give low values 1.02 | locus YGR229C, strain SMI1, hits give low values 0.997 | locus YGR252W, strain gcn5, hits give low values 1.01 | locus YHR013C, strain ard1, hits give low values 1.03 | locus YHR027C, strain rpn1, hits give low values 1 | locus YHR030C, strain SLT2, hits give low values 1.01 | locus YHR079C, strain IRE1 (second series), hits give low values 1.01 | locus YHR094C, strain hxt1, hits give low values 1.02 | locus YHR129C, strain ARP1, hits give low values 0.999 | locus YHR142W, strain chs7, hits give low values 0.993 | locus YHR200W, strain rpn10, hits give low values 1.04 | locus YIL066C, strain RNR3, hits give low values 0.996 | locus YIL073C, strain SPO22, hits give low values 1.02 | locus YIL125W, strain kgd1, hits give low values 1.01 | locus YIR030C, strain dcg1, hits give low values 1.02 | locus YJL092W, strain hpr5, hits give low values 1.01 | locus YJL095W, strain BCK1 (second series), hits give low values 1.01 | locus YJL095W, strain BCK1, hits give low values 0.987 | locus YJL115W, strain asf1, hits give low values 1 | locus YJL129C, strain trk1, hits give low values 1.02 | locus YJL134W, strain LCB3, hits give low values 1.01 | locus YJL154C, strain vps35, hits give low values 1.01 | locus YJL164C, strain tpk1, hits give low values 0.978 | locus YJL166W, strain qcr8, hits give low values 1.02 | locus YJL168C, strain set2, hits give low values 1.02 | locus YJL187C, strain SWE1 (second series), hits give low values 1 | locus YJL187C, strain SWE1, hits give low values 1

Reference: PubChem BioAssay AID1159580 (chemical genetic matrix, 2015)
